In PubChem BioAssay AID862 (The Scripps Research Institute Molecular Screening Center, 2007):
Hit rate of the full screen: of about 190,000 compounds, about 1,700 (0.89%) were called active. The entries come from a sample that favours actives as a whole. A number with no mark means an inactive call.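 How the source made its calls: active means inhibition above the mean inhibition across all screened compounds plus 3 SD (cut at about 44% in these data); inactive means the rest.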

Assay: IL-6 driven STAT3 reporter inhibitors, primary screen, U3A cells, luciferase, luminescence, MLSCN library (AID 862);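 further: 0% = DMSO only wells and 100% = 100 µM nifuroxazide control wells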
Conditions: IL-6 STAT3-luciferase reporter, at 5.5 µM, stronger effect = higher value

Row | Compound | inhibition
1 | O=C(CN1CCCC1=O)NCCc1ccccc1 | 3.6%
2 | COc1cccc(-c2nc3ccc(N4CCN(C)CC4)cc3[nH]2)c1 | 85.4% (active)
3 | Cc1cccc(-n2c(O)c(/C=N/N3CCOCC3)c(=O)[nH]c2=S)c1 | -17.9%
4 | O=C(CCCn1c(=O)[nH]c2cc(Cl)ccc2c1=O)N1CCC2(CC1)OCCO2 | 14.5%
5 | CN1CCN(c2cc(N3CCNCC3)ccc2[N+](=O)[O-])CC1 | -1.6%
6 | N#Cc1ccc(Cn2cc(C(=O)c3ccco3)c3ccccc32)cc1 | 10.3%
7 | Cc1c(C(=O)O)cccc1-n1c(C)cc(/C=C2\C(=O)NC(=O)N(c3ccc4c(c3)OCO4)C2=O)c1C | 2.2%
8 | Cc1nc2ccc(N3CCN(C)CC3)cc2nc1C | -6.4%
9 | CC1=CC(=Cc2sc3ccccc3[n+]2C)C=C(C)O1 | 81.6% (active)
10 | COc1ccc(C(=O)CC2C(=O)N(C)C(=O)N(C)C2=O)cc1 | 8.6%
